D1 allo mod = D1 CRE-luciferase signal change, two-sided – cell-based, HEK293 D1, dopamine EC30, D1 allosteric modulator project, primary screen. AID 641, 2007. actives 5.9% (n = 58,000). dopamine EC30 potentiation; actives deviate in either direction. B-score at 10 µM;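 active = luminescence count or its row- and column-corrected plate score outside the 99.7% band of the plate's sample wells, on either side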
Calb biofilm kill = clotrimazole potentiators killing Candida biofilms, primary screen, with clotrimazole, Alamar Blue; C. albicans biofilm + clotrimazole; inhibition, % at 6 µM; actives 0.14% (n = 85,000); AID 834, 2007;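 active = inhibition above 20%; inactive = inhibition below 20%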;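 also: preformed 24 hr biofilms exposed to compound for 48 hr; 0% = biofilm without compound and 100% = blank killed by clotrimazole plus chlorhexidine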
PLAP act = PLAP enzyme activators, biochemical, luminescence, HTS. actives 1.2% (n = 96,000). activation fold at 20 µM. AID 696, 2007. purified PLAP enzyme, luminescent substrate read-out; active compounds read high; in the data active = activation fold above about 2
Target sequence (P05187 whole entry, looked up): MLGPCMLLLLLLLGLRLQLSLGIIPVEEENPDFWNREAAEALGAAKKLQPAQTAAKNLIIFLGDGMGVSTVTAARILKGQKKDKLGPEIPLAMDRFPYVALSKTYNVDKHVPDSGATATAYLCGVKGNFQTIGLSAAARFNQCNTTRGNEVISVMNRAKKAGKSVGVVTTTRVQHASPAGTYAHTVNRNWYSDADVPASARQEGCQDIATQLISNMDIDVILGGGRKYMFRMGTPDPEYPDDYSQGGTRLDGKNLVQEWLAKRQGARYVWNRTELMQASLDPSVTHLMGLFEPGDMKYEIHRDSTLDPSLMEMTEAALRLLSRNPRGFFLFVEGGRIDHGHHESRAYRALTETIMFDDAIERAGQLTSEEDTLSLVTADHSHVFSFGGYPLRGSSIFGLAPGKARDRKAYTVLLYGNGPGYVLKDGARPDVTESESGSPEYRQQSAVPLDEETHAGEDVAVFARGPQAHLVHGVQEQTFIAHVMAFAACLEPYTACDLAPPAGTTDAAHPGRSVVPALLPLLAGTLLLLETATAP
HePTP inhibitor = inhibitors of human HePTP phosphatase, primary screen, biochemical, absorbance, leukemia target. recombinant HePTP phosphatase activity, OD absorbance. inhibition, % at 20 µM. actives 0.64% (n = 110,000). AID 521, 2006; in the data active = inhibition above about 50%;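 also: plate controls were vehicle for no effect and reference inhibitor for full effect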
DAT uptake mod = changed hDAT dopamine uptake under cocaine IC80, either direction, primary screen, cocaine antagonist project, cell-based, LLC-PK1 hDAT, [14C]-dopamine uptake, MLSMR | Sodium-dependent dopamine transporter (Homo sapiens), Q01959 | LLC-PK1 hDAT cells, [14C]-dopamine uptake with cocaine IC80; actives deviate in either direction | B-score at 10 µM | actives 1.3% (n = 110,000);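 active = Z score or B-score, a plate-position-corrected score, falls beyond the plate's 99.7% confidence bounds, in either direction; inactive = both scores lie inside the 99.7% bounds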;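 also: scored against the spread of the other compound wells on the same plate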
TNAP act mid DEA = human TNAP enzyme activators, primary screen, biochemical, luminescent, intermediate phosphate acceptor level | 64,000 tested, under 10 active | Alkaline phosphatase, tissue-nonspecific isozyme (Homo sapiens), P05186 | purified TNAP, CDP-star luminescence, 100 mM DEA, 30 min; active compounds read high; scale: 0 levamisole-inhibited, 1 vehicle-only enzyme | AID 813, 2007 | activation factor at 20 µM;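 active = activation factor of at least 2 at 20 µM, relative to controls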
Active calls of the source: *. The sample as a whole holds a higher share of hits than the screen did.

Results for Cc1nc(-c2cccc(NS(C)(=O)=O)c2)cs1 ?
Calb biofilm kill: 0.3; PLAP act: 0.9

How did Cn1c(=O)c2[nH]c(CN3CCN(Cc4ccccc4)CC3)nc2n(C)c1=O do in these assays?
Calb biofilm kill: 10.0; PLAP act: 1; DAT uptake mod: -1.02

Results for Cc1cc(=O)oc(C)c1C(=O)NCC(C)NC(=O)c1c(C)cc(=O)oc1C (stereo not drawn) ?
Calb biofilm kill: 2.7; PLAP act: 1; HePTP inhibitor: 7.0; DAT uptake mod: 3.16*; TNAP act mid DEA: 0.9

How did CCOC(=O)c1c(-c2ccccc2)csc1NC(=O)C(C)C do in these assays?
HePTP inhibitor: -9.6

Results for Cc1cc(C)c(N2C(=O)NC(=O)C(=Cc3ccoc3)C2=O)c(C)c1 ?
HePTP inhibitor: 7.3

How did Cc1cc(=O)oc(C)c1C(=O)NCC(C)C do in these assays?
Calb biofilm kill: 4.7; PLAP act: 1; HePTP inhibitor: -5.2; DAT uptake mod: -0.145; TNAP act mid DEA: 0.9

How did O=C(Cc1ccccc1)Nc1ccc(-c2ccccc2)cc1[N+](=O)[O-] do in these assays?
HePTP inhibitor: -7.9

What do the screens show for `COC(=O)/C(=C\c1ccc(Cl)cc1)[N+](=O)[O-]`?
HePTP inhibitor: 2.1

Results for CCOCCOC(=O)c1cccc(NC(=O)c2ccccc2C)c1 ?
HePTP inhibitor: 7.1

What do the screens show for `CC1=NN(c2ccc(S(N)(=O)=O)cc2)C(=O)/C1=C\c1ccc(-c2ccc(S(N)(=O)=O)cc2)o1`?
HePTP inhibitor: 23.2

How did CC1(C)CC(=O)c2cnc(N)nc2C1 do in these assays?
Calb biofilm kill: 7.8; PLAP act: 1.1; DAT uptake mod: 0.471

What do the screens show for `COc1cc(/C=C2\SC(=S)NC2=O)ccc1OS(=O)(=O)c1ccc(C)cc1`?
HePTP inhibitor: 4.6

Results for Cc1cc(C)cc(-n2c(C)cc(/C=N/NC(=O)CN(c3c(C)cccc3C)S(C)(=O)=O)c2C)c1 ?
PLAP act: 2*; DAT uptake mod: -1.18

How did Oc1c(Cl)cc(Cl)cc1/C=N/c1nccs1 do in these assays?
Calb biofilm kill: 7.3; PLAP act: 1.2; DAT uptake mod: 4.36*

Results for CCn1c(SCC(=O)NCc2ccccc2)nc2ccccc2c1=O ?
Calb biofilm kill: 6.1; PLAP act: 0.9; HePTP inhibitor: 2.2; DAT uptake mod: -0.205; TNAP act mid DEA: 0.9

Results for COc1ccc(-c2cc(=O)n(-c3ccc(Oc4ccccc4)c(S(=O)(=O)O)c3)[nH]2)cc1 ?
HePTP inhibitor: 11.4

How did Cc1cccc(-n2ncc3c(NCc4cccnc4)ncnc32)c1 do in these assays?
D1 allo mod: -5.06*; Calb biofilm kill: 6.1; HePTP inhibitor: 5.9; DAT uptake mod: -0.0277; TNAP act mid DEA: 0.8

Results for CCOC(=O)c1c(NC(=O)C(Sc2ccccc2)c2ccccc2)sc(C(C)=O)c1C (stereo not drawn) ?
HePTP inhibitor: -4.8

Results for CCOc1ccc(C(=O)Nc2ccc(NC(=O)c3ccco3)c(OC)c2)cc1 ?
HePTP inhibitor: 2.7

What do the screens show for `C=CCc1ccccc1OCC(O)CN1CCN(c2ccc(OC)cc2)CC1` (stereo not drawn)?
D1 allo mod: -2.58*; Calb biofilm kill: 5.3; PLAP act: 1.4; HePTP inhibitor: 9.5; DAT uptake mod: -1.11; TNAP act mid DEA: 0.9

Results for Cc1ncsc1C(=O)N1N=C2/C(=C/c3ccccc3)CCCC2C1c1ccccc1 (stereo not drawn) ?
PLAP act: 1.1

How did c1ccc(CN2CCN(CCCNc3ccc4nnc(-c5ccccc5)n4n3)CC2)cc1 do in these assays?
D1 allo mod: -5.6*; Calb biofilm kill: 7.6; PLAP act: 1.6; HePTP inhibitor: 7.7; DAT uptake mod: 0.579; TNAP act mid DEA: 0.9

How did COc1cc(/C=C(/C#N)C(=O)Nc2cccc(Br)c2)cc([N+](=O)[O-])c1O do in these assays?
HePTP inhibitor: 103.6*

What do the screens show for `COc1ccccc1/C=N/n1c(N)c(S(=O)(=O)c2cccs2)c2nc3ccccc3nc21`?
Calb biofilm kill: 4.5; PLAP act: 1.2; DAT uptake mod: 3.5*

How did COC(=O)c1ccccc1NC(=O)CN(c1ccc(OC)cc1)S(=O)(=O)c1ccc(C)cc1 do in these assays?
HePTP inhibitor: 50.4*

Results for Cc1cc(C)cc(NC2=NC3(CCCCC3)N=C(N)N2)c1 ?
D1 allo mod: -5.3*; Calb biofilm kill: 8.1; PLAP act: 2.7*; HePTP inhibitor: 11.6; DAT uptake mod: 0.0925; TNAP act mid DEA: 1.2

What do the screens show for `CN1CCN(C(=O)c2cc3nc(-c4ccc(Cl)cc4)cc(C(F)(F)F)n3n2)CC1`?
D1 allo mod: -3.7*; Calb biofilm kill: 8.7; PLAP act: 1.1; HePTP inhibitor: -3.3; DAT uptake mod: 0.478; TNAP act mid DEA: 0.9

What do the screens show for `CC(=O)Nc1sc2c(c1C(N)=O)CCC(C)C2` (stereo not drawn)?
HePTP inhibitor: 13.4

What do the screens show for `COc1ccc(/C(O)=C2\C(=O)C(=O)N(c3cc(C)on3)C2c2ccc(OC)c(OC)c2)cc1OC` (stereo not drawn)?
D1 allo mod: 0.847; Calb biofilm kill: 0.8; PLAP act: 1.2; HePTP inhibitor: 3.5; DAT uptake mod: -0.426; TNAP act mid DEA: 0.9

Results for NC(=O)c1cccc(N=Cc2cc(Cl)cc(Cl)c2O)c1 ?
HePTP inhibitor: -6.7

What do the screens show for `CC1CCc2c(sc(NC(=O)c3ccccc3Cl)c2C(=O)Nc2ccccc2Cl)C1` (stereo not drawn)?
HePTP inhibitor: 4.7

Results for Fc1ccccc1N1CCN(CCCNc2ccc3nncn3n2)CC1 ?
D1 allo mod: -6.07*; Calb biofilm kill: 12.4; PLAP act: 0.9; HePTP inhibitor: 2.7; DAT uptake mod: -0.66; TNAP act mid DEA: 1

Results for CC1CCN(C(=O)c2ccc(CSc3nc4ccncc4n3Cc3ccc(F)cc3)cc2)CC1 ?
DAT uptake mod: 3.51*

Bioassay records as filed in PubChem BioAssay.
